Consider 6 molecules from PubChem BioAssay.

Calls of active or inactive are those of the source.

One assay deals with Albumin (Bos taurus) (UniProt P02769). The experiment in a line: bovine serum albumin binders on microarray, profiling panel, artefact control for SMM control protein annotation, biochemical, small-molecule microarray, Alexa647 label, 635/667 nm fluorescence (AID 1118).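 Also: score merges 667 nm emission intensity and signal-to-noise per printed compound spot.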 The following applies: BSA-A647 binding, fluorescence 635 nm, higher = more signal.
A short description of assay [1]: small-molecule microarray binders of probe aXIP, primary screen, biochemical, NeuroSMM set, 635/667 nm fluorescence (AID 1119).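 Also: probe is the protein aXip251-270 applied at 1 µg/mL to compound-printed slides; binding of probe to printed compounds measured as 667 nm fluorescence plus signal to noise.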 The following applies: higher = more signal, called active from +8 up or from −8 down.
Assay [2] can be described thus: small-molecule binders of probe aNOTCH3, primary screen, biochemical, small-molecule microarray, 635/667 nm fluorescence (AID 1120).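 Also: probe is a biotin-tagged antibody raised against NOTCH3 rather than NOTCH3 protein; score merges spot fluorescence near 667 nm with spot signal to noise.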 As to conditions: higher = more signal.
Assay [3] is described as follows: small-molecule binders of probe aNOTCH2, primary screen, biochemical, small-molecule microarray, 635/667 nm fluorescence (AID 1121).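 Also: score merges feature fluorescence read at 667 nm with its signal to noise.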 As to conditions: higher = more signal.
In assay [4] the target is Carbonic anhydrase 2 (Homo sapiens) (UniProt P00918). Put plainly: CAII small-molecule binders, profiling panel, biochemical, small-molecule microarray, Alexa647-labelled CAII (AID 1122). The following applies: CAII-A647 binding fluorescence, higher = more signal.
The nature of assay [5]: COS7 lysate on small-molecule microarray, probe aHis, 635 nm (AID 1123).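 Also: z-score combines 667nm fluorescence intensity with signal-to-noise per printed compound spot.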 The following applies: COS7 cell lysate, fluorescence, higher = more signal.
Assay [6] in a line: compound binding in COS7 lysate, probe aLAP1, primary screen, cell lysate, small-molecule microarray (AID 1124).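 Also: lysate comes from COS7 cells expressing LAP1 and is applied at 0.3 µg/mL; score merges spot fluorescence near 667 nm with signal-to-noise over triplicate slides.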 As to conditions: probe aLAP1, fluorescence, higher = more signal.
A further assay has as its system Sam68 (KHDRBS1). Put plainly: Sam68 small-molecule binders, primary screen, biochemical, small-molecule microarray, 635 nm fluorescence (AID 1125).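 Also: score merges 667 nm channel intensity with signal to noise over triplicate slides.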 The following applies: small-molecule microarray binding, higher = more signal.
Assay [7] deals with Chordin-like protein 2 (CHRDL2). The experiment in a line: CHRDL2 small-molecule binders, primary screen, biochemical, small-molecule microarray, 635 nm fluorescence (AID 1126).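 Also: printed compound slides probed with Chrdl2 protein at 4 µg/mL for 1 h at 4 C; score merges 667 nm emission intensity with signal to noise over three replicate slides.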 As to conditions: small-molecule microarray binding, fluorescence 635 nm; higher = more signal.
The target of assay [8] is Concanavalin-A (Canavalia ensiformis) (UniProt P02866). Put plainly: ConA small-molecule binders, primary screen, artefact control for SMM control protein annotation, biochemical, small-molecule microarray, Alexa647 label, 635 nm (AID 1127).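 Also: z combines 667 nm emission intensity with signal-to-noise across three replicate slides.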 As to conditions: ConA-A647 binding fluorescence, higher = more signal.
The nature of assay [9]: anti-His antibody binders, primary screen, artefact control for SMM control protein annotation, biochemical, small-molecule microarray, 635 nm fluorescence (AID 1128).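 Also: score merges feature fluorescence with signal-to-noise for each printed compound spot.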 As to conditions: anti-His Alexa647 antibody binding, higher = more signal.
Assay [10] has as its system Human papillomavirus type 1a E7 protein (residues 1-88). The experiment in a line: HPV1a E7 small-molecule binders, primary screen, biochemical, small-molecule microarray, residues 1-88, 635 nm (AID 1129). As to conditions: small-molecule microarray binding, fluorescence 635 nm; higher = more signal.
For assay [11], the target named is Focal adhesion kinase 1 (Homo sapiens) (UniProt Q05397). Put plainly: small-molecule microarray binders of FAK, primary screen, biochemical, 635/667 nm fluorescence, BSA, DTT (AID 1130).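 Also: composite of spot emission at 667 nm and signal to noise over triplicate slides.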 As to conditions: PTK2 binding, 635 nm fluorescence, higher = more signal.
Assay [12] relates to Fibrinogen (Alexa647-labelled). The experiment in a line: fibrinogen binders on compound microarrays, profiling panel, artefact control for SMM control-protein annotation, biochemical, small-molecule microarray, 635/667 nm fluorescence (AID 1131).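 Also: z-score merges 667 nm fluorescence with per-spot signal-to-noise over triplicate slides.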 The following applies: fibrinogen-A647 binding fluorescence, higher = more signal.
Assay [13] concerns the target Follistatin (Homo sapiens) (UniProt P19883). Put plainly: follistatin binders on small-molecule microarrays, primary screen, biochemical, small-molecule microarray, 635/667 nm fluorescence (AID 1132). As to conditions: FST binding, 635 nm fluorescence, higher = more signal.
Assay [14] concerns the target Fibroblast growth factor 2 (Homo sapiens) (UniProt P09038). The experiment in a line: FGF2 binders on small-molecule microarrays, primary screen, biochemical, small-molecule microarray, 635/667 nm fluorescence (AID 1133). The following applies: small-molecule microarray binding, FGF2, fluorescence 635/667; higher = more signal.
Assay [15] can be described thus: mitochondrial membrane potential change in A549 cells, profiling panel, cell-based, JC-1 fluorescence, basal, 24 h, 100 nL (AID 1138).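 Also: A549 lung adenocarcinoma cells under basal conditions with no added stimulus; test concentration not given here.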 As to conditions: higher = more signal.
For a further assay, the system named is Lefty1. Put plainly: Lefty1 binders on small-molecule microarrays, primary screen, biochemical, small-molecule microarray, 635/667 nm fluorescence (AID 1139). As to conditions: small-molecule microarray binding, fluorescence 635/667; higher = more signal.
The subject of assay [16] is wheat germ agglutinin (Triticum aestivum), Alexa647-labelled. The experiment in a line: wheat germ agglutinin binders on compound microarrays, profiling panel, artefact control for SMM control-protein annotation, biochemical, small-molecule microarray, 635/667 nm fluorescence (AID 1140).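 Also: score merges 667 nm feature emission with signal to noise over triplicate slides.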 The following applies: WGA-A647 binding, 635 nm fluorescence, higher = more signal.

In assay [17] the target is Luciferin 4-monooxygenase (Photinus pyralis) (UniProt P08659). The experiment in a line: firefly luciferase enzyme inhibitors, primary screen, biochemical, luminescence, purified enzyme, 2006 set (AID 1141).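 Also: cell-free assay with purified firefly luciferase at 100 ng per well in PBS; test concentration not given here.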 The following applies: SteadyGlo luminescence, 30 min, higher = more signal, called active from +8 up or from −8 down.
Chain of Luciferin 4-monooxygenase (Photinus pyralis) (P08659 whole entry, looked up): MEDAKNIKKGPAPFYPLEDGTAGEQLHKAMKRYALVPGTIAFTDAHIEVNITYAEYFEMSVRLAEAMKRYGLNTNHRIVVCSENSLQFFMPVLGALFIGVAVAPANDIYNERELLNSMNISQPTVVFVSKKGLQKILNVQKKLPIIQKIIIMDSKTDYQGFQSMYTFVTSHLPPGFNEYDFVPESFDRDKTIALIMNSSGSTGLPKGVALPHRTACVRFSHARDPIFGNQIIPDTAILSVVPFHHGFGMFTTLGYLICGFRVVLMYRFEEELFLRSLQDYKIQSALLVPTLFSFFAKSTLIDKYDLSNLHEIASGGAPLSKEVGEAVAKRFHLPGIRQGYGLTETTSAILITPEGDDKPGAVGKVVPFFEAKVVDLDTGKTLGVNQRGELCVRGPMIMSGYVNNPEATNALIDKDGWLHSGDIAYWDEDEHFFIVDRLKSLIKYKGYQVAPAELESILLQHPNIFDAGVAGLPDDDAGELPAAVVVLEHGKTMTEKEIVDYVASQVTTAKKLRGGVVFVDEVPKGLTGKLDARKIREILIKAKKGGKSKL

Chain of Concanavalin-A (Canavalia ensiformis) (P02866 whole entry, looked up): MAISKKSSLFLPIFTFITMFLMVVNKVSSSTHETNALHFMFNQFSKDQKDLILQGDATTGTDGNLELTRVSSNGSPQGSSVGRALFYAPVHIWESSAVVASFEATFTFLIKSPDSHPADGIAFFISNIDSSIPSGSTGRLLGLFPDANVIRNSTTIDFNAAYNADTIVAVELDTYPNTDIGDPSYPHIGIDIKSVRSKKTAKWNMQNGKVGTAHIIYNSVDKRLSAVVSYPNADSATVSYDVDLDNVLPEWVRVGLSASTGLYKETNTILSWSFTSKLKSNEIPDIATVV
Chain of Fibroblast growth factor 2 (Homo sapiens) (P09038 whole entry, looked up): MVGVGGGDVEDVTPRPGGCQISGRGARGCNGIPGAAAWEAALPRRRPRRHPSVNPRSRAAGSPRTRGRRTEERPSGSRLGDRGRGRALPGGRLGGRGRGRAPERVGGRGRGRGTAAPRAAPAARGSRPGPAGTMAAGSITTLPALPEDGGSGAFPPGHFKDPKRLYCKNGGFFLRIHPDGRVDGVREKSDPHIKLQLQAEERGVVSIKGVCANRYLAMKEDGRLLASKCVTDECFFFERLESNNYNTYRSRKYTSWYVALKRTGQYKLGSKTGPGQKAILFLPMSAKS
Chain of Albumin (Bos taurus) (P02769 whole entry, looked up): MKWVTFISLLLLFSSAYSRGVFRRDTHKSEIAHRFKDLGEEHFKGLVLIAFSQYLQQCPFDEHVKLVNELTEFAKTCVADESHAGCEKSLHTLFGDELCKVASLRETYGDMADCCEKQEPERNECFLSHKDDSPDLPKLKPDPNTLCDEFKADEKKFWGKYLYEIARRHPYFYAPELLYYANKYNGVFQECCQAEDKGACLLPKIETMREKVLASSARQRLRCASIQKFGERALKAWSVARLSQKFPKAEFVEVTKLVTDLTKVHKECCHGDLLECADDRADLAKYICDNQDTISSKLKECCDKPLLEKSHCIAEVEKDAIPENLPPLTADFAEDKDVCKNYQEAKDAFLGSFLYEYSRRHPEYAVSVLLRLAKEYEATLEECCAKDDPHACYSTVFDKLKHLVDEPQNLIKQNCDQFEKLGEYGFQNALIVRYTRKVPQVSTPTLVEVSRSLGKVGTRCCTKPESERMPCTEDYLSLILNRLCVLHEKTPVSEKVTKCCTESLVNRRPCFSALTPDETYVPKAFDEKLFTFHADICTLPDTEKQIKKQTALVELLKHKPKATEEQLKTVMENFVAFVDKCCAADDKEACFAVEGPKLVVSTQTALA
Chain of Focal adhesion kinase 1 (Homo sapiens) (Q05397 whole entry, looked up): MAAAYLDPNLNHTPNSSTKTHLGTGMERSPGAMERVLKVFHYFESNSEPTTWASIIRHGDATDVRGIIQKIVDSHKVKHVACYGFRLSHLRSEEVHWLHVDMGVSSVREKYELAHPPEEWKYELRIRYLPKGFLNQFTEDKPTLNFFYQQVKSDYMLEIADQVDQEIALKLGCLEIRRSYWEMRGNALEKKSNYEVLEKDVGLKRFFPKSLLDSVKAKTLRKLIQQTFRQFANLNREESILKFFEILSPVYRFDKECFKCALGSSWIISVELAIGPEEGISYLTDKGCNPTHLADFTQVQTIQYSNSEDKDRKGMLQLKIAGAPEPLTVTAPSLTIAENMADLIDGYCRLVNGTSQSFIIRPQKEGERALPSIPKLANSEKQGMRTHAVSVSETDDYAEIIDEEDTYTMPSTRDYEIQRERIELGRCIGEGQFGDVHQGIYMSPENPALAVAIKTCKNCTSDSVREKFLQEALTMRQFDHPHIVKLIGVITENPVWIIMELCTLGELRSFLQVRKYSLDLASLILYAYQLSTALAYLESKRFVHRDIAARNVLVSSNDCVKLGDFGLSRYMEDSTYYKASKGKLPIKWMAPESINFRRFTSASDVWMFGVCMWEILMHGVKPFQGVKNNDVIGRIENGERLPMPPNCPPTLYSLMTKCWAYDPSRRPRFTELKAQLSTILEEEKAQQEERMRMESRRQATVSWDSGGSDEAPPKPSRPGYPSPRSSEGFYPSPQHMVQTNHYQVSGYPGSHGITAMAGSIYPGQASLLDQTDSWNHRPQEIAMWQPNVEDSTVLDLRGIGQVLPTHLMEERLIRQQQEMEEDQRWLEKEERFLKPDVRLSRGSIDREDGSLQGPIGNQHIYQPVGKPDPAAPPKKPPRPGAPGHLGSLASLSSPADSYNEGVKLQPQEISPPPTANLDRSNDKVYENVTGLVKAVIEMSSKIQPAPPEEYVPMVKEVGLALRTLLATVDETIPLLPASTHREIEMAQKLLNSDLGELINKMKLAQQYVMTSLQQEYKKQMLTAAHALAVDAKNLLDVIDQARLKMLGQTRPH
Chain of Follistatin (Homo sapiens) (P19883 whole entry, looked up): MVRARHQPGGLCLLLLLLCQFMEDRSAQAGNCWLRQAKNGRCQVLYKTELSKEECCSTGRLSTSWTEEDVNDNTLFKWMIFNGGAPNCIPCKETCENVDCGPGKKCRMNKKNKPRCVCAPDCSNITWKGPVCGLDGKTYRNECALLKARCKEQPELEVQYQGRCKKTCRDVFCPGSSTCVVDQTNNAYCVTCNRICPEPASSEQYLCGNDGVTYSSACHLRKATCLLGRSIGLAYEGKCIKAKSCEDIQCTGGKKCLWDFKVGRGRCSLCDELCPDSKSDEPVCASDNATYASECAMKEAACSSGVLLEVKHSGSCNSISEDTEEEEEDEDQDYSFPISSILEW

`CCCCN1CC=CC23O[C@@H]4/C=C\CCC(C)OC(=O)C4[C@H]2C(=O)N(CCCO)[C@@H]3C1=O` (stereo not given in full): the composite z-score with Albumin (Bos taurus) was -0.741; in assay [2] it was -0.41; in assay [3] it was -0.171; in [4], 0.283; in assay [5], -0.0462; in assay [6], 0.359. Also, the composite z-score in the assay with Sam68 (KHDRBS1) was -0.62; in [7], -1.38; in [8] it was 0.12; in assay [9], 1.41; in assay [10], -0.708; in assay [11], -0.198. The composite z-score is -0.992 in assay [12]; -0.885 in assay [13]; -1.24 in [14]; -0.46 in the assay with Lefty1; -0.588 in assay [16]. Also, the composite Z-score in [1] was 0.986 (inactive). The values for the z-score in assay [15] and in assay [17] were -0.573 and 0.821 (inactive), respectively.
With `Cc1ccc(S[C@]2(C(=O)NCc3ccccc3)CC(=O)N(C3CCCCC3)[C@@H]2c2ccc(CO)cc2I)cc1`, the composite z-score in the assay with Albumin (Bos taurus) is 0.0863; in assay [2], 0.0301; in assay [3], -0.133; in [4], 0.459; in [5] it was 2.13; in assay [6] it was 0.658. Also, the composite z-score with Sam68 (KHDRBS1) came to 1.23; in assay [7], 0.338; in assay [8], 1.14; in [9], 0.731; in assay [10], 0.872; in assay [11], 0.25. The composite z-score in assay [12] was 0.773; in assay [13], 0.382; in assay [14], 0.904; in the assay with Lefty1 it was -0.0294; in [16], 0.68. The composite Z-score in assay [1] was -0.0202 (inactive). For the same molecule, the z-score is 1.3 in assay [15] and -0.421 (inactive) in [17].
For `C=C(COC)/C(=C/C[C@H](OC(=O)c1ccncc1)c1ccccc1OCCO)c1cc(C(=O)OC)ccc1OC`, the composite z-score was 0.601 in the assay with Albumin (Bos taurus); 0.118 in assay [2]; -0.11 in [3]; 0.752 in assay [4]; 1.2 in [5]; 0.0479 in [6]. The composite z-score with Sam68 (KHDRBS1) is 1.27; in [7] it was 0.0156; in [8], 0.784; in [9], 0.717; in assay [10], 1.06; in assay [11] it was 0.319. Also, the composite z-score in assay [12] came out at 0.148; in [13], 1.17; in assay [14], 0.66; in the assay with Lefty1, 1.32; in assay [16] it was 0.925. Besides, the composite Z-score in assay [1] is 0.614 (inactive). The z-score was 0.416 in assay [15] and -0.756 (inactive) in [17].
For the molecule `COC(=O)[C@@H]1N=C(c2ccc(OCCCO)cc2)O[C@@H]1C`, the composite z-score with Albumin (Bos taurus) was -0.867; in assay [2] it was 0.0893; in [3], -0.082; in [4], -0.153; in [5], -0.223; in assay [6], 0.905. In addition, the composite z-score was 0.973 in the assay on Sam68 (KHDRBS1); -0.155 in [7]; 0.0255 in assay [8]; 0.217 in assay [9]; 0.0927 in assay [10]; 0.517 in [11]. Besides, the composite z-score in assay [12] was -0.323; in [13], 1.17; in [14], 0.936; with Lefty1 it was 0.516; in [16], -0.257. Also, the composite Z-score in assay [1] is -0.385 (inactive). Also, the z-score was 0.669 in assay [15] and -13.8 (active) in [17].
Turning to `CCOC(=O)C[C@H]1[C@H](OC(=O)Cc2ccc3c(c2)OCO3)[C@@H](NC(=O)C2CCCCC2)c2cc(OCCCO)ccc2N1C(=O)c1ccccc1`, the composite z-score with Albumin (Bos taurus) is 0.869; in assay [2] it was -0.0647; in [3] it was -0.14; in assay [4] it was 0.112; in [5] it was 0.469; in [6], 0.124. Besides, the composite z-score is 0.249 in the assay with Sam68 (KHDRBS1); -0.311 in assay [7]; 0.833 in assay [8]; 0.0657 in assay [9]; -0.0497 in assay [10]; 0.408 in assay [11]. Besides, the composite z-score in assay [12] was 0.744; in assay [13], -0.2; in assay [14] it was 0.0099; in the assay on Lefty1 it was 0.218; in assay [16], 0.0468. The composite Z-score in [1] is 0.394 (inactive). Further, the z-score in assay [15] is 1.76; in assay [17] it was -1.23 (inactive).
As to `CC(C)N1C(=O)c2ccccc2[C@@H](C(=O)NCCN2CCOCC2)[C@@H]1c1ccc(CO)cc1`, the composite z-score is 0.466 in the assay with Albumin (Bos taurus); -0.313 in assay [2]; -0.155 in assay [3]; 0.786 in [4]; -0.735 in assay [5]; -0.523 in assay [6]. For the same molecule, the composite z-score is -1.21 in the assay on Sam68 (KHDRBS1); -1.51 in assay [7]; -0.538 in assay [8]; 1.3 in assay [9]; -0.736 in assay [10]; -0.378 in assay [11]. Moreover, the composite z-score in [12] is -1.99; in assay [13], -0.0463; in assay [14] it was -1.57; with Lefty1, -0.786; in assay [16], -1.23. Besides, the composite Z-score in assay [1] was 1.62 (inactive). Further, the values for the z-score in assay [15] and in [17] were 0.156 and 0.128 (inactive), respectively.
